Laboratory results reported in PubChem BioAssay (NCI).
Compounds without any hit were thinned out: in the full panel of roughly 83,000, 20% have a hit.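 Growth was measured after 48 h exposure to one concentration of compound in 96-well plates. Values under 10 count as active.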 Active and inactive are the calls of the source.

What was measured:
Assay in all cases: NCI-60 one-dose screen, 48 h (100 = growth as untreated, 0 = no growth, -100 = all killed)
Details in all cases: 10 µM
[1] = tested on: NCI-H23 lung
[2] = tested on: NCI-H226 lung
[3] = tested on: NCI-H522 lung
[4] = tested on: A549/ATCC NSCLC
[5] = tested on: 786-0 renal
[6] = tested on: COLO 205 colon
[7] = tested on: DU-145 prostate
[8] = tested on: K-562 leukemia
[9] = tested on: MALME-3M melanoma
[10] = tested on: MDA-MB-231 breast
[11] = tested on: RXF 393 renal
[12] = tested on: SF-268 CNS
[13] = tested on: SF-295 CNS
[14] = tested on: SF-539 CNS
[15] = tested on: M14 melanoma
[16] = tested on: HOP-92 NSCLC
[17] = tested on: UACC-257 melanoma
[18] = tested on: NCI-H460 lung
[19] = tested on: NCI-H322M lung
[20] = tested on: HOP-62 NSCLC

Measured: growth

O=C(CCCNC(=O)c1nc(-c2ccccc2)n(-c2ccccc2)n1)NO
inactive: [1] 101% | [2] 85.6% | [3] 75.4% | [4] 71.7% | [5] 92.3% | [6] 109% | [7] 108% | [8] 106% | [9] 99.4% | [10] 103% | [11] 103% | [12] 105% | [13] 105% | [14] 107% | [15] 98%

C[N+]1(CCCCC[N+]2(C)CCCC2)CCCC1
inactive: [1] 105% | [2] 83.8% | [16] 74.6% | [4] 76.2% | [5] 118% | [6] 122% | [7] 93.2% | [9] 90% | [10] 89.5% | [11] 122% | [12] 97.1% | [13] 123% | [14] 93.7% | [17] 102% | [15] 98.5%

CC1/C=C/C=C/C=C/C=C/C=C/C=C/C=C/C(O[C@@H]2O[C@H](C)[C@H](O)[C@@H](O)[C@@H]2N)CC(O)C(C(=O)O)C(O)CC(=O)CC(O)CC(O)CC(O)CC(=O)CCCC(=O)CC(=O)OC1C(C)CC(C)C(O)CC(=O)c1ccc(N)cc1 (stereo partly specified)
active: [1] -96.5% | [2] -93% | [18] -81.8% | [4] -100% | [5] -94% | [6] -83.2% | [7] -98.7% | [9] -92.5% | [10] -94.8% | [11] -90.9% | [12] -95.8% | [13] -95.3% | [14] -71.4% | [17] -99.7% | [15] -88.7%

CCCCCC(=O)O[C@]1(C(C)=O)CCC2C3CCC4=CC(=O)CC[C@]4(C)C3CC[C@@]21C (stereo partly specified)
inactive: [1] 22.1% | [2] 52.7% | [18] 15.2% | [4] 27.9% | [5] 40.3% | [6] 13.3% | [7] 55.4% | [9] 62.1% | [10] 29.1% | [11] 53.2% | [12] 43.6% | [13] 13.1% | [14] 74.8% | [17] 14% | [15] 23.8%

CCCN1CN2C(=O)N3CN(CCC)CN4C(=S)N(C1)C2C34 (stereo unspecified)
inactive: [1] 100% | [19] 87.6% | [20] 84.7% | [18] 112% | [16] 101% | [3] 91.7% | [4] 102% | [5] 93.2% | [6] 114% | [7] 101% | [8] 105% | [9] 112% | [10] 98.6% | [11] 132% | [12] 97.3% | [13] 94.2% | [14] 95.3% | [17] 92.9% | [15] 94.5%

Cc1c2c[n+](C(C)C)ccc2c(C)c2c1[nH]c1ccccc12
active: [1] 6.42% | [18] 4.39% | [3] 2.71% | [6] -6.61% | [9] -25.6% | [13] 2.91%
inactive: [2] 27.4% | [4] 20.4% | [5] 27.7% | [7] 36.1% | [8] 23.3% | [10] 35.3% | [11] 60.3% | [12] 15.3% | [14] 20.8% | [15] 30%

O=C(CNc1nnc(-c2cccnc2SCc2ccccc2)s1)Nc1nc(Cl)cc(Cl)n1
inactive: [1] 112% | [2] 107% | [18] 123% | [3] 102% | [4] 120% | [7] 100% | [8] 109% | [9] 98.8% | [10] 104% | [11] 124% | [12] 91.5% | [13] 103% | [14] 110% | [17] 157% | [15] 106%

Cc1ccc(C2NC(=S)N3C(c4ccc(C)cc4)NC(=S)N23)cc1 (stereo unspecified)
active: [16] -3.05% | [3] -39.2% | [8] 5.27% | [13] 6.72% | [17] -22.5% | [15] -26.5%
inactive: [1] 38.9% | [2] 63.1% | [4] 32% | [6] 44% | [7] 18.7% | [10] 59.4% | [12] 37.6% | [14] 13.9%

O=C1c2ccccc2-c2c1c1cccnc1c(=O)n2C[C@H](O)CO
inactive: [1] 56.6% | [2] 78.8% | [18] 14.6% | [3] 44.4% | [5] 55.2% | [6] 53.9% | [7] 80.9% | [8] 76.6% | [9] 66.8% | [10] 75.7% | [11] 91% | [12] 75.3% | [13] 50.3% | [14] 52% | [15] 75.4%

CCN(CC)CCOc1cccc2c1C(=O)c1ccccc1C2=O
inactive: [1] 88.2% | [2] 93.8% | [16] 71.2% | [3] 84.3% | [4] 90.6% | [5] 93.1% | [6] 68.6% | [7] 100% | [8] 93.8% | [9] 115% | [10] 85.7% | [11] 79.9% | [12] 94.2% | [13] 96.8% | [14] 99.7% | [17] 94.4% | [15] 94.4%
